D2 ag-1 = activates the human D2 dopamine receptor | activation, % at 2 µM | P14416 | AID 485358 | hit rate 0.53% among 340,000 | HEK293 T-REx D2 cells, calcium flux agonist mode;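 active means activation over 3 SD above normal in the single-dose calcium agonist read, cut at about 30% in these data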; further: 0% is about no effect
Target sequence (P14416 whole entry, looked up): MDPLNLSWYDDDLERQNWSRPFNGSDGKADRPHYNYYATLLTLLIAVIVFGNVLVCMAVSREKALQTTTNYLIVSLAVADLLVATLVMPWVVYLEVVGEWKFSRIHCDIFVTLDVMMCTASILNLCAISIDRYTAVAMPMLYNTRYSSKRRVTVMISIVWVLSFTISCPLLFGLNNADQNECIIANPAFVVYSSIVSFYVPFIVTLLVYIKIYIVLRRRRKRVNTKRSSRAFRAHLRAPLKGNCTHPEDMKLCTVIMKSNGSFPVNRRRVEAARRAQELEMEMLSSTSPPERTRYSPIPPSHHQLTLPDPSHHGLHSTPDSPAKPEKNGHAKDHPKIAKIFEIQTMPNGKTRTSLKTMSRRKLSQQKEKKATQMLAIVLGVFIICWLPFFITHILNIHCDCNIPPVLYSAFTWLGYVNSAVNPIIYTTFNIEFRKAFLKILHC
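Tetracycline-induced HEK293 Trex cells with D2 receptor force-coupled to calcium signaling, plated overnight at 30 C and loaded with no-wash calcium dye. Calcium flux read kinetically for 180 s after compound addition; responses flag agonists.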
D2 PAM-1 = positively modulates the human D2 dopamine receptor allosterically. hit rate 0.34% among 340,000. potentiation, % at 10 µM. HEK293 T-REx D2, calcium flux, EC20 dopamine potentiation;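 active means potentiation over 3 SD above the plate norm, cut at about 30% in these data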; further: 0% is about no effect
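Potentiation of an EC20 dopamine calcium response measured kinetically over 180 s, after a preceding 180 s compound-only read flagging agonists. Cells: inducible Hek293 Trex D2 line, 4000/well, cultured overnight at 30 C before dye loading.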
D2 antag = antagonizes the human D2 dopamine receptor. hit rate 2% among 340,000. AID 485344. P14416. inhibition, % at 10 µM. HEK293 TREx D2 cells, calcium flux, dopamine EC80; in the data active means inhibition above about 30%; inactive means below that, where a call was filed; further: 0% is about no effect
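HEK293 T-REx D2 cells, tet-induced, calcium dye no-wash. Cpd pintool add, 180 s kinetic, then EC80 DA, 180 s kinetic. Ca flux read.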
D2 ag-2 = agonists of human D2 dopamine receptor (beta-arrestin) | P14416 | DiscoveRx PathHunter D2 beta-arrestin, luminescence, 90 min; 100% = 57 uM dopamine signal | hit rate 0.084% among 360,000 | activation, % (concentration not given with the values); in the data active means activation above about 40%; inconclusive means between about 15% and that limit
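DiscoveRx PathHunter D2 beta-arrestin cells (2,100/well) attached overnight, then compound-stimulated 90 min at 37 C in HBSS/10 mM HEPES/0.1% Tween-20 buffer; beta-galactosidase complementation read by luminescence after 1 h at ambient temperature. Dopamine 57 uM final (EC100) as control.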
D2 PAM-2 = potentiates the human D2 dopamine receptor allosterically | P14416 | DiscoveRx D2 beta-arrestin cells, luminescence, 90 min; 100% = 57 uM dopamine signal | potentiation, % (test concentration not listed) | hit rate 0.23% among 360,000 | AID 624464; in the data active means potentiation above about 50%; inconclusive means mostly about 30% to 49%
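D2 cells co-treated with compound plus 50 nM dopamine (EC20) for 90 min at 37 deg C to detect potentiation. Beta-arrestin recruitment was read as enzyme-fragment luminescence after 1 h at ambient temperature. Full response was set by 57 uM dopamine.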
D3 ag = confirmation of human D3 dopamine receptor agonists, beta-arrestin; Potency, µM (top dose mostly 76.9 µM), for the others: at the highest dose activation, most hits filed as activators; AID 720506; hit rate 4% among 2,300; shares compounds with D2 ag-1; DiscoveRx D3 beta-arrestin cells, luminescence, 90 min;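 further: potency means the concentration at half of the fitted maximal effect; 100% = dopamine control response; nearly all actives have a fitted effect of over 70% in size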
D2 ag-3 = activates human D2 dopamine receptor in D3 counterscreen; shares compounds with D2 ag-1; Potency, µM (top dose mostly 76.9 µM), for inactives: top-dose activation, most hits filed as activators; DiscoveRx PathHunter D2 beta-arrestin, luminescence, 90 min; response scale: percent relative to full dopamine signal; hit rate 5.9% among 2,300; further: potency means the concentration at half of the fitted maximal effect; % of control where 0% means no effect; nearly all actives have a fitted effect of over 70% in size
* = called active by the depositor; ? = inconclusive; nt = no result given. In the library only some 2.4% were active in any assay of this set; here they are far more common. Unless noted, the call rests on the fitted dose curve; in most records, active means well fitted activation curve with a large enough effect; inconclusive means small, poorly fitted or top-dose-only effect; inactive means flat fitted curve, though single readings scatter.

SMILES | D2 ag-1 | D2 PAM-1 | D2 antag | D2 ag-2 | D2 PAM-2 | D3 ag | D2 ag-3
CC1CCN(S(=O)(=O)c2ccc3c(c2)N(CC(=O)NCc2ccccc2Cl)C(=O)CS3)CC1 | 0 | 4 | nt | nt | nt | nt | nt
COc1ccc(CNC(=O)C2CCN(S(=O)(=O)c3ccc(F)cc3)CC2)cc1 | -2 | -20 | nt | nt | nt | nt | nt
COc1cc(NC(=O)CCN2CCN(c3ccccc3F)CC2)cc(OC)c1 | 31* | -11 | 40* | 10 | -16 | ? | 21%
O=C(NCCCN1CCN(c2cccc(Cl)c2)CC1)c1cccc(N2CCCC2=O)c1 | 48* | -24 | 13 | 2 | -42 | -4% | 7%
Cc1oc2c(c1C(=O)N1CCC(C)CC1)C(=O)c1ccccc1C2=O | 0 | -12 | 0 | 2 | 2 | nt | nt
COc1cc2c(cc1NC(=O)COc1cc(C)cc(C)c1)oc1ccccc12 | 0 | -10 | nt | nt | nt | nt | nt
O=C(CCCCn1c(=O)c2ccccc2n(CC(=O)Nc2cccc(F)c2)c1=O)NCCc1ccccc1 | -1 | nt | nt | nt | nt | nt | nt
COC(=O)c1ccccc1NC(=O)CCC(=O)N1CCOc2ccccc21 | 1 | 12 | nt | nt | nt | nt | nt
CNC(=O)c1nn(-c2ccccc2)ccc1=O | 1 | -4 | -16 | -2 | 0 | nt | nt
C=CCn1c(SCC(=O)NCC(c2ccccc2)N(C)C)nnc1C1CCCCC1 (stereo unspecified) | 0 | 14 | 17 | -2 | -11 | -10% | -2%
Cc1cccc(C(=O)n2nc(-c3cccnc3)nc2NCc2ccc(F)cc2)c1 | nt | 5 | nt | nt | nt | nt | nt
O=C(CCc1ccc(O)c(O)c1)NNC(=S)NCCc1ccccc1 | 46* | -25 | 29 | 10 | 8 | ? | 13%
COc1ccc(S(=O)(=O)N(C)C[C@@H]2OCc3cn(nn3)CCCC(=O)N([C@H](C)CO)C[C@H]2C)cc1 | nt | nt | nt | -6 | -3 | nt | nt
O=C(c1ccccc1)N1CCN(Cc2cccc(Oc3ccccc3)c2)CC1 | 49* | -31 | -1 | 1 | -6 | 8% | 6%
CCOC(=O)N1CCN(C/C(C)=C/c2ccccc2)CC1 | 63* | -29 | 63* | ? | 22 | 11% | ?
C[C@@H]1CCCCO[C@@H](CN(C)S(=O)(=O)c2cn(C)cn2)[C@@H](C)CN([C@H](C)CO)C(=O)c2cc(NC(=O)Nc3ccc(C(F)(F)F)cc3)ccc2O1 | nt | nt | nt | -2 | 6 | nt | nt
OC(COCc1ccccc1)CN1CCN(c2ccccc2F)CC1 (stereo unspecified) | 64* | -22 | 111* | 6 | -29 | ? | ?
O=C(CN1C(=O)COc2ccccc21)NCCCN1CCN(c2ccccc2F)CC1 | 56* | -18 | 78* | 14 | -32 | 2% | 20%
CCOc1ccc(OCC)c(NC(=O)C(NS(=O)(=O)c2ccc(Br)s2)c2ccccc2)c1 (stereo unspecified) | nt | -1 | nt | nt | nt | nt | nt
COc1ccc(-c2cc(C)no2)cc1S(=O)(=O)NCCCN1CCN(c2ccccc2)CC1 | 78* | -31 | 80* | 7 | -6 | 24% | ?
CCCc1nn2c(=O)cc(COC(=O)c3ccc(NC(=O)COc4ccccc4F)cc3)nc2s1 | 5 | 3 | nt | nt | nt | nt | nt
O=C(Cc1ccccc1[N+](=O)[O-])NCCc1ccc(F)cc1 | 1 | 2 | -29 | -2 | -3 | nt | nt
COc1ccc(OCC(=O)Nc2ccc3c(c2)nc(CCn2ccccc2=O)n3C)cc1 | 0 | -1 | 0 | -1 | 3 | nt | nt
Cn1c(=O)[nH]c(=O)c2c1nc(CN1CCN(c3ccccc3F)CC1)n2Cc1ccc(F)cc1 | 1 | -21 | nt | nt | nt | nt | nt
CCOc1ccc(S(=O)(=O)NCCC2=CCCCC2)c2ccccc12 | 2 | -19 | 17 | 1 | -10 | -3% | 4%
SMILES | D2 ag-1 | D2 PAM-1 | D2 antag | D2 ag-2 | D2 PAM-2 | D3 ag | D2 ag-3
NC(=O)CSc1nccn1Cc1ccccc1 | 0 | 1 | 45* | -1 | -2 | -2% | -1%
Cc1cccc(CN2CCN(c3ncccn3)CC2)c1 | 87* | -30 | 83* | ? | ? | ? | 7.9µM*
Cc1ccccc1N1CCN(Cc2cc3c(cc2[N+](=O)[O-])OCO3)CC1 | 0 | 0 | -20 | 5 | -41 | nt | nt
CCc1nc2ccc(C(=O)NCCc3ccccn3)cn2c1N(CCC(C)C)CCN(C)C | nt | nt | nt | -6 | -6 | nt | nt
O=c1cc(CN2CCN(c3ccccn3)CC2)nc2sccn12 | 55* | -17 | 12 | 8 | 2 | 10% | 22%
Cc1cccc(C)c1OCC(O)CN1CCN(c2ccccc2)CC1 (stereo unspecified) | 80* | -28 | 87* | ? | -22 | -2% | ?
O=C(COC(=O)[C@H](Cc1ccccc1)NC(=O)c1cccs1)Nc1ccccc1C(F)(F)F | 0 | -8 | 4 | -1 | -5 | nt | nt
Cc1ccc(/C=N/NC(=O)C2CC(=O)N(c3ccccc3)C2)s1 (stereo unspecified) | -1 | -8 | -18 | -4 | -22 | nt | nt
Cn1cnc(C(=O)N2CCN(c3ccccc3)CC2)c1C(=O)N1CCN(c2ccccc2)CC1 | 1 | 5 | -3 | -2 | -5 | 0% | -2%
CC1CCCCN1Cc1ccc(-c2nnn(CC(=O)NC3CCCCC3)n2)cc1 (stereo unspecified) | 50* | -19 | -14 | -1 | -2 | -9% | -6%
Cc1ccc(C)c(NC(=O)c2cc(S(=O)(=O)N3CCN(c4cccc(Cl)c4)CC3)ccc2F)c1 | nt | 24 | nt | nt | nt | nt | nt
COc1ccc(NS(=O)(=O)c2ccc(C)c(C(=O)N3CCC3)c2)cc1 | 73* | -29 | 49* | 1 | -1 | 0% | 26%
O=C(CSc1nnc(-c2ccc(Cl)cc2)n1-c1ccc(Cl)cc1)N/N=C/c1ccco1 | -1 | -9 | -9 | 11 | 17 | nt | nt
COc1ccccc1N1CCN(CC(=O)Nc2ccc(CN3CCCCC3)cc2)CC1 | 31* | -24 | 39* | 12 | -9 | -7% | 13%
Cc1cc(C)cc(C(=O)N2CC(=O)Nc3ccccc32)c1 | -1 | 11 | -15 | 0 | -10 | nt | nt
CN1Cc2ccccc2N(CC(=O)NCc2ccccc2)C1=O | nt | -2 | nt | -3 | -8 | nt | nt
NCC(O)(c1ccc(Cl)cc1)c1ccc(Cl)cc1 | 26 | -5 | 20 | 1 | -7 | 6% | 2%
COc1ccc(CN2CCN(c3ncccn3)CC2)c(C)c1C | 88* | -29 | 93* | 47* | 5 | ? | 2.2µM*

Screening data (PubChem)
